Source: PubChem BioAssay
TDP1 cell CPT – DT40-hTDP1 cell growth loss with CPT. chicken DT40 Tdp1-/-;hTDP1 cells + 20 nM CPT, ATP luminescence, 48 h. Potency, µM (titrated, usually from 46.2 µM), for inactives: at the highest dose activity change, negative = growth inhibition, actives largely listed as inhibitors. 420,000 tested, 12% active; note: potency is the fitted concentration of half-maximal effect; nearly all actives have a fitted effect of over 55% in size
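Chicken DT40 Tdp1-/- cells stably complemented with human TDP1 were seeded at 400 cells/well in medium containing 20 nM camptothecin, exposed to pin-transferred compounds, and grown at 37 °C for at least 48 hr. Viability was read as ATP luminescence.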
IL1B secr inh – inhibitors of inflammasome signaling (IL-1 beta secretion); activity change, % at 57.5 µM; 360,000 tested, 4.7% active; AID 743279; THP-1 LPS/ATP IL-1B secretion, AlphaLISA, 16 h; active compounds read low; in the data active = activity change below about -50%; inconclusive = mostly about -30% to -49%
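THP-1 cells pretreated 1 hr with compounds (up to 57.5 uM final), then stimulated with LPS (250 ng/mL final) plus ATP (1.25 mM final); secreted IL-1B measured by AlphaLISA after 16 hr, decreased signal indicating inhibition.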
VP16 counter – inhibits Gal4-VP16 luciferase reporter, ROR gamma counter-screen | Drosophila S2 Gal4-VP16 UAS-luciferase, luminescence, 20 h | AID 2546 | 310,000 tested, 3.5% active | Potency, µM (titrated, usually from 53.6 µM), for the others: at the top dose activity, negative = inhibition, usual class: inhibitors;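 note: Gal4-VP16 expression switched on by copper sulfate through the metallothionein promoter; potency is the fitted concentration of half-maximal effect; nearly all actives have a fitted effect of over 50% in size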
ELG1 DNA repair – ELG1-dependent DNA repair inhibition. HEK293T ELG1-luciferase reporter, luminescence, 16 h; DNA damage induced by 5-fluorouridine. Potency, µM (doses to about 46.1 µM), inactives show at the highest dose activity change, negative = inhibition, most hits filed as inhibitors. 330,000 tested, 2.3% active. AID 504467; note: potency is the fitted concentration of half-maximal effect; nearly all actives have a fitted effect of over 55% in size
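HEK293T cells expressing luciferase-tagged ELG1 (2,000/well) received 5-Fluorouridine plus compound or DMSO for 16 hr at 37 °C. Luciferase was read by ONE-Glo luminescence after 30 min at room temperature.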
RORgamma inh – inhibitors of mouse ROR gamma transcriptional activity | Drosophila S2 Gal4-RORgamma UAS-luciferase reporter, 20 h | Potency, µM (series often up to 53.6 µM), inactives show at the highest dose activity change, negative = inhibition, most hits filed as inhibitors | 310,000 tested, 5.4% active | AID 2551; note: potency is the fitted concentration of half-maximal effect; nearly all actives have a fitted effect of over 60% in size
Target sequence (P51450 whole entry, looked up, the tested form may be a part): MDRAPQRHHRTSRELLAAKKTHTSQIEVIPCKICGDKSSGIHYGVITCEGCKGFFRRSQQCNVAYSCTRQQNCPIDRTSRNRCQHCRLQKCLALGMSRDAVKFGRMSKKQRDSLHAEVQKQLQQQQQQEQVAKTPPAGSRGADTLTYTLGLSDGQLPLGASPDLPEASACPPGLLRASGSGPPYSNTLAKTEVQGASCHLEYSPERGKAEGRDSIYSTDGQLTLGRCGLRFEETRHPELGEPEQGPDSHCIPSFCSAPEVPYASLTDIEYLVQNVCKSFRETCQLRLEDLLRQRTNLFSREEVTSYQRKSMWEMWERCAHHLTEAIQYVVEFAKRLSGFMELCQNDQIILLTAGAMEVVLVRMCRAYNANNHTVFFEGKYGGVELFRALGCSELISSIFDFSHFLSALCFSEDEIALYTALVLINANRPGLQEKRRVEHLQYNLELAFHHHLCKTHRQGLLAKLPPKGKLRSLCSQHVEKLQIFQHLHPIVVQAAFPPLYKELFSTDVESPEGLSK
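A Gal4/UAS one-hybrid system in insect cells: metallothionein-promoter Gal4–ROR gamma fusion plus Photinus luciferase reporter. Copper sulfate 700 uM final, 20 hr ambient incubation, luminescent detection after 10 min with reagent.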
DT40 TDP1 no CPT – qHTS for Inhibitors of human tyrosyl-DNA phosphodiesterase 1 (TDP1): qHTS in cells in absence of CPT. DT40 Tdp1-/- hTDP1 cells, no CPT, ATP luminescence, 48 h. Potency, µM (series often up to 46.2 µM), for inactives: at the highest dose activity change, negative = growth inhibition, actives largely listed as inhibitors. 420,000 tested, 15% active. AID 686978, 2013; note: potency is the fitted concentration of half-maximal effect; nearly all actives have a fitted effect of over 55% in size
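No-CPT arm: Tdp1-/-;hTDP1 DT40 cells (400/well) plus compounds, incubated ≥48 hr at 37 °C. Readout CellTiter-Glo luminescence.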
Numbers without * were called inactive; ? = inconclusive; . = not tested or not shown; [ ] = dose if it differs, or a comment. Hits are enriched below; roughly 21% of the tested compounds scored in any of these assays. Unless noted, calls come from the whole dose curve; as a rule, active = well fitted curve in the direction sought with a large enough effect; inconclusive = small, poorly fitted or top-dose-only effect, or another doubt; inactive = no such curve, though single readings can be large; an effect the other way counts as inactive or inconclusive. % is set by controls: 0 for no effect and ±100 for the full control effect.

SMILES | TDP1 cell CPT | IL1B secr inh | VP16 counter | ELG1 DNA repair | RORgamma inh | DT40 TDP1 no CPT
CCC(Sc1nc2ccccc2c2nc(-c3ccccc3)nn12)C(=O)Nc1cccc(OC)c1 (stereo unspecified) | ? | . | . | . | . | 18.4µM*
Cc1cc(C)c(NC(=O)CCCn2c(C)c3cnn(-c4ccccc4)c(=O)c3c2C)c(C)c1 | ? | . | . | . | . | 23.1µM*
COCCNC(=O)C1(C)Cc2c(-c3ccc(NC(C)=O)cc3)ccnc2O1 (stereo unspecified) | ? | 0.0 | . | . | . | ?
COc1ccc(S(=O)(=O)N(C)C[C@H]2OCc3cnnn3CCCC(=O)N([C@@H](C)CO)C[C@H]2C)cc1 | 1.5% | -16.5 | . | . | . | -27.0%
CCOc1ccc(S(=O)(=O)Nc2ccc3c(c2)c(C(C)=O)c(C)n3S(=O)(=O)c2ccc(OCC)cc2)cc1 | 20.6µM* | . | . | . | . | 5.17µM*
CCOC(=O)c1cnc2cc(C(F)(F)F)ccc2c1N1CCN(c2cccc(Cl)c2)CC1 | ? | . | . | . | . | 23.1µM*
C=C(C)C(=O)Nc1cccc(C2=NOC3(C2)C[C@@H](C(N)=O)N(C(=O)[C@H]2CCC(=O)N2)C3)c1 (stereo partly specified) | 1.9% | 14.3 | 3.5% | 17.9% | -1.7% | 4.4%
COc1ccc(CN2CCCC(n3cc(C(=O)N4CCCCC4)nn3)C2)c(OC)c1C (stereo unspecified) | 11.2%[9.04 µM] | . | . | . | . | -18.4%
CCCc1cc(C(=O)NNC(=S)NCC)c2ccccc2n1 | ? | 0.0 | ? | -1.5% | -39.8% | ?
Cc1cccc(N2C(=O)C(CC(=O)Nc3cccc(F)c3)N(Cc3cccs3)C2=O)c1 (stereo unspecified) | ? | . | . | . | . | 18.4µM*
O=C(COc1ccc2c(c1)C(=O)CC1(CCCCC1)O2)NCc1ccccc1 | ? | 20.3 | -10.2% | ? | 2.0% | 20.6µM*
CCOC(=O)NC1(Nc2cccc(Cl)c2)Oc2ccccc2O1 | ? | 10.1 | -13.9% | 1.0% | -18.3% | 23.1µM*
CC(C)(C)c1ccc(S(=O)(=O)N2CCc3nc4ccccc4c(C(=O)O)c3C2)cc1 | 4.9% | 3.4 | -1.5% | -6.4% | 0.1% | -0.6%
COc1ccc(-c2cn3nc4c(nc3n2)CCCC4)cc1 | ? | -12.2 | 1.26µM* | ? | ? | ?
CCCCCCCCNCCS(=O)(=O)NCc1ccccc1 | ? | -52.5* | . | . | . | 16.4µM*
Cc1ccccc1OCCC(=O)N(CC(C)C)c1c(N)n(Cc2ccccc2)c(=O)[nH]c1=O | -12.4% | 0.0 | . | 1.7% | . | -29.9%
Cc1noc(C)c1C(=O)N1CCC2(CCN(Cc3cc(C(F)(F)F)cc(C(F)(F)F)c3)CC2)CC1 | ? | . | 4.2% | . | -36.8% | 23.1µM*
COc1ccc(-c2noc(N3CCN(c4ccc(C)cc4)C(C)C3)n2)cc1OC (stereo unspecified) | ? | . | . | . | . | 16.4µM*
O=C1N[C@H]2CC=C[C@H]2N(Cc2cccs2)c2ccccc21 | ? | -4.3 | . | 0.7% | . | -10.1%
COc1ccc(N2CC(NC(=O)COc3ccccc3F)CC2=O)cc1OC (stereo unspecified) | -23.3% | . | . | . | . | -11.6%
COc1ccccc1C(=O)NCC(=O)OCC(=O)N1CC(C)OC(C)C1 (stereo unspecified) | -16.9% | 14.5 | . | 20.8% | . | -4.1%
CCc1ccc(NC(=O)CCCc2nnc3n(C(C)CC)c(=O)c4sccc4n23)cc1 (stereo unspecified) | -80.5% | . | . | . | . | -80.0%
CCCCNc1c(-c2ccc(OC)c(Sc3ccc(OC)cc3)c2)nc2cnccn12 | ? | 55.0 | . | ? | . | 23.1µM*
CCc1cc(=O)oc2cc(OCC(=O)N3CCC[C@H]3C(=O)O)ccc12 | 6.3% | -5.1 | -2.7% | 29.8% | 21.3% | 6.0%
O=C(Nc1nnc(-c2ccccc2)s1)c1ccc(F)cc1 | -2.9% | -10.3 | 5.1% | ? | -6.8% | -18.3%
SMILES | TDP1 cell CPT | IL1B secr inh | VP16 counter | ELG1 DNA repair | RORgamma inh | DT40 TDP1 no CPT
CCN(CC)c1ccc(NC(=O)CCN2C(=O)c3ccccc3S2(=O)=O)c(C)c1 | 6.8% | 7.5 | . | -1.3% | . | -19.2%
Cc1c(C(=O)NCc2ccccc2)oc2ccc(S(=O)(=O)N3CCC4(CC3)OCCO4)cc12 | ? | -11.0 | 11.5%[0.365 µM] | 4.11µM* | 37.3% | 20.6µM*
Cc1ccccc1NC(=O)CN1CCC(C(=O)c2ccc3c(c2)OCCO3)CC1 | ? | 13.5 | -5.9% | -17.6% | 15.4% | 18.4µM*
COC(=O)C1=C[C@@H](C(=O)OC)[C@@H]2C3=C(C(=O)[C@@]2(C)NC(=O)c2ccccc2)[C@H](c2ccccc2)[C@@H]2C(=O)NC(=O)[C@@H]2[C@@H]3C1 | -3.5% | -4.7 | 2.8% | . | 2.5% | -8.3%
CC1=NN(C(=O)COc2ccc(C)c(C)c2)C(O)(c2ccc(Cl)cc2)C1 (stereo unspecified) | 13µM* | -15.0 | 15.8µM* | -1.9% | 7.08µM* | 14.6µM*
Cc1ccc(NC(=O)CN(C)S(=O)(=O)c2ccc3c(c2)n(C)c(=O)c(=O)n3C)c(C)c1 | 18.4µM* | 10.9 | -9.7% | -2.5% | -1.7% | ?
COC(=O)[C@@]1(Cc2ccc(F)cc2)[C@H]2c3cc(C(=O)N4CCCC4)n(Cc4ccccc4)c3C[C@H]2CN1C(=O)c1ccccc1 | ? | -50.8* | -18.6% | . | 32.4% | 23.1µM*
O=C(CCNC(=O)c1ccc([N+](=O)[O-])cc1)Nc1cc(C(F)(F)F)ccc1N1CCOCC1 | ? | -23.0 | . | . | . | ?
CCOc1ccc(NC(=O)Nc2cc(OCC(F)(F)F)cc(OCC(F)(F)F)c2)cc1 | 2.91µM* | -2.5 | -25.8% | ? | ? | 2.91µM*
CNC(=O)[C@]1(C(F)(F)F)C[C@H](CCC2CCCCC2)CCCO1 | . | . | -18.9% | . | 6.8% | .
COc1ccc(S(=O)(=O)N2CCCCC2)cc1NC(=S)Nc1cccc(Cl)c1C | ? | -11.4 | ? | -18.8% | 11.2µM* | ?
Cc1c(NC(=O)/C(C#N)=C/c2ccc(-c3ccc(Cl)cc3)o2)c(=O)n(-c2ccccc2)n1C | 10.3µM* | -62.2* | ? | 16.4µM* | ? | 14.6µM*
COc1ccc(C2=CC(c3ccc(C)cc3)n3nnnc3N2)cc1 (stereo unspecified) | ? | 2.0 | 2.4% | -18.0% | 10.9% | -29.4%
CCCCCCC(=O)N(O)C1CC(=O)N(c2ccc(F)cc2)C1=O (stereo unspecified) | 1.64µM* | -88.1* | ? | ? | ? | 2.91µM*
Cc1ccc(C)c(S(=O)(=O)N2CCN(c3nc(-c4cccnc4)nc4ccccc34)CC2)c1 | 8.2µM* | -0.5 | . | 18.3µM* | . | 6.51µM*
Cc1ccc(Cl)cc1NC(=O)c1ccc2snnc2c1 | -17.3% | . | . | . | . | -8.3%
C/C(=N/NC(=O)CN1CCN(Cc2ccccc2Cl)CC1)c1cccnc1 | 3.0% | 12.4 | -4.3% | ? | -36.4% | -14.4%
CCc1nc2c(OCc3ccccc3C)cccn2c1N(C)C(=O)CC(C)C | 20.6µM* | 1.2 | . | . | . | 18.4µM*
